From PubChem BioAssay (EPA / NIEHS)
Inconclusive results are not listed. The source made the active and inactive calls. Rule for the calls, unless noted: active = hit-call score of the fitted dose curve at least 0.9, where 1 is the maximum; inactive = score below 0.9.

Tests used:
[1] = CCTE_Shafer_MEA_dev_firing_rate_mean: CCTE's Neural Network Formation Assay for Mean Firing Rate, Shafer Lab (AID 2284031)
Summary of the method: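 Steps: seed rat cortical cells (1.5 x 10^5/well) with laminin on PEI-coated MEA; dose day 0; record DIV 5/7/9/12, full media and compound exchange after DIV 5 and 9 recordings; compute well-mean firing rate AUC.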

[2] = CCTE_Shafer_MEA_dev_per_burst_spike_percent: CCTE's Neural Network Formation Assay for Percent of Spikes in a Burst, Shafer Lab (AID 2284032)
Summary of the method: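 Value is trapezoidal AUC over recordings on days 5, 7, 9 and 12 of the well-mean fraction of spikes falling in single-electrode bursts; rat cortical cultures exposed continuously from plating, treatment renewed DIV 5 and 9, fitted downward against DMSO.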

[3] = CCTE_Shafer_MEA_dev_burst_rate: CCTE's Neural Network Formation Assay for Burst Rate, Shafer Lab (AID 2284042)
Summary of the method: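 Rat primary cortical cultures on PEI/laminin MEA; compound from plating, re-dosed at DIV 5, 9 media change. Single-electrode bursts/recording length, well mean of active electrodes; AUC over DIV 5–12 recordings; loss-of-signal vs DMSO.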

[4] = CCTE_Shafer_MEA_dev_per_burst_interspike_interval: CCTE's Neural Network Formation Assay for Burst Interspike Interval, Shafer Lab (AID 2284044)
Summary of the method: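 Spontaneous activity of maturing rat cortical networks is recorded on DIV 5, 7, 9 and 12 under chronic compound exposure beginning at plating. Endpoint: burst interspike interval well-mean, collapsed into trapezoidal AUC and fitted in the negative direction relative to DMSO.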

[5] = CCTE_Shafer_MEA_dev_burst_duration_mean: CCTE's Neural Network Formation Assay for Mean Burst Duration, Shafer Lab (AID 2284045)
Summary of the method: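 Mean single-electrode burst duration (first to last spike), averaged over bursting electrodes per well, then integrated as area-under-curve across recordings at days 5, 7, 9 and 12. Rat cortical cultures on MEAs, compound present from plating, refreshed at feeds.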

[6] = CCTE_Shafer_MEA_dev_interburst_interval_mean: CCTE's Neural Network Formation Assay for Mean Interburst Interval, Shafer Lab (AID 2284046);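 note: well-mean interburst interval of bursting electrodes as AUC over four recording days; curve fitted for decrease in interburst interval relative to DMSO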
Summary of the method: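 Rat cortical neurons, 1.5 x 10^5 cells/well, 48-well MEA; compound from day 0 through DIV 12, media and treatment renewed DIV 5/9. Recordings DIV 5, 7, 9, 12; well-mean interburst interval → trapezoidal AUC, loss direction vs DMSO.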

[7] = CCTE_Shafer_MEA_dev_inter_network_spike_interval_mean: CCTE's Neural Network Formation Assay for Mean Inter-network Spike Interval, Shafer Lab (AID 2284047)
Summary of the method: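 Primary rat cortical neurons on PEI-coated 48-well MEAs (16 electrodes/well) were exposed from plating day 0 to DIV 12, with dosing renewed at DIV 5 and 9. Recordings at DIV 5, 7, 9, 12 were collapsed by trapezoidal AUC, loss-of-signal fit vs DMSO.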

[8] = CCTE_Shafer_MEA_dev_network_spike_peak: CCTE's Neural Network Formation Assay for Mean Number of Electrodes in Network Spike, Shafer Lab (AID 2284049)
Summary of the method: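 Rat cortical primary culture, 1.5 x 10^5 cells/well, 48-well MEA (16 electrodes/well). Dosing day 0 through DIV 12, full media/compound exchange DIV 5, 9. AxIS adaptive spike detection; AUC over days 5/7/9/12; loss-of-signal vs DMSO.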

[9] = CCTE_Shafer_MEA_dev_spike_duration_mean: CCTE's Neural Network Formation Assay for Mean Spike Duration, Shafer Lab (AID 2284051);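 note: mean network spike duration pooled as area under curve over DIV 5 to 12 recordings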
Summary of the method: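 Rat cortical primary cultures, 48-well MEA (16 electrodes/well); compound from plating, renewed DIV 5, 9. Network spike duration (AxIS adaptive detector) recorded DIV 5/7/9/12, combined as trapezoidal AUC; loss direction vs DMSO.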

[10] = CCTE_Shafer_MEA_dev_network_spike_duration_std: CCTE's Neural Network Formation Assay for Standard Deviation of Network Spike Duration, Shafer Lab (AID 2284052);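 note: hits are decreases in network spike duration SD versus DMSO vehicle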
Summary of the method: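 Rat cortical cultures, 1.5 x 10^5 cells/well, exposed continuously from plating to DIV 12 with media/compound renewal at DIV 5, 9. Spontaneous activity recorded DIV 5/7/9/12, AxIS adaptive spike detector; AUC across days; negative direction vs DMSO.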

[11] = CCTE_Shafer_MEA_dev_per_network_spike_spike_number_mean: CCTE's Neural Network Formation Assay for Mean Number of Spikes in a Network Spike, Shafer Lab (AID 2284053)
Summary of the method: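 Rat cortical primary cultures on 48-well MEA; compound from day 0, re-dosed with full media change DIV 5, 9. Recorded DIV 5, 7, 9, 12; spikes in 0.05 s window at network-spike peak ÷ total network spikes; AUC; loss vs DMSO.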

[12] = CCTE_Shafer_MEA_dev_per_network_spike_spike_percent: CCTE's Neural Network Formation Assay for Percent of Spikes in a Network Spike, Shafer Lab (AID 2284054)
Summary of the method: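 Metric: fraction of spikes falling in a 0.05 s window at network-spike peaks. Recordings were made on days 5, 7, 9 and 12 and collapsed by trapezoidal AUC. Cultures were rat cortical neurons on MEA plates, dosed continuously from plating, re-dosed at media changes.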

[13] = CCTE_Shafer_MEA_dev_LDH: CCTE's Lactate Dehydrogenase Assay for Cytotoxicity in the Neural Network Formation Assay, Shafer Lab (AID 2284068; active = hit-call score of the fitted dose curve at least 0.9, where 1 is the maximum;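 note: exposure for twelve days from plating with re-dosing on DIV 5 and 9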)
Summary of the method: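 Rat cortical primary neurons, MEA culture; dosing day 0–12, full medium plus compound exchange DIV 5, 9. Read-out: LDH enzyme activity, spectrophotometric. DMSO = negative control/baseline; signal loss → cytotoxicity.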

[14] = CCTE_Shafer_MEA_dev_mutual_information_norm: CCTE's Neural Network Formation Assay for Mutual Information Normalization, Shafer Lab (AID 2284091)
Summary of the method: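 Shared information across electrodes, tracked on days 5, 7, 9 and 12 of network development and collapsed as trapezoidal area under the curve. Rat cortical cultures were treated continuously from plating, with treatment renewed at feeds on DIV 5 and 9; DMSO baseline, negative-direction fit.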

[15] = CCTE_Shafer_MEA_dev_correlation_coefficient_mean: CCTE's Neural Network Formation Assay for Mean Correlation Coefficient, Shafer Lab (AID 2284093)
Summary of the method: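 Rat cortical cultures, 1.5 x 10^5 cells/well, dosed from day 0 for 12 days. Spontaneous spikes recorded DIV 5/7/9/12; electrode-pair correlation coefficients averaged, AUC taken. Fit in loss direction vs DMSO.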

[16] = CCTE_Mundy_HCI_Cortical_Synap_Neur_Matur_NeuriteSpotCountPerNeuriteLength: CCTE's Synaptogenesis and Neurite Maturation Assay in rat cortical cells for Neurite Spot Count per Neurite Length, Mundy Lab (AID 2284210)
Summary of the method: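 Synaptophysin spots per unit neurite length, measured by automated imaging of MAP2/synaptophysin/Hoechst-stained neurons. Cultures from rat cortex received chemical at DIV 7 with media change through DIV 12; glial growth arrested by AraC at DIV 5; DMSO baseline.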

[17] = CCTE_Mundy_HCI_Cortical_Synap_Neur_Matur_BPCount: CCTE's Synaptogenesis and Neurite Maturation Assay in rat cortical cells for Branch Point Count, Mundy Lab (AID 2284211)
Summary of the method: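 HCI read-out of branch points from MAP2/synaptophysin/Hoechst immunofluorescence; rat cortical cultures, AraC DIV 5, dosing DIV 7, fixed DIV 12; fit in positive direction vs DMSO baseline.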

[18] = CCTE_Mundy_HCI_Cortical_NOG_NeuriteCount: CCTE's Neurite Outgrowth Assay in rat cortical cells for Neurite Count, Mundy Lab (AID 2284212);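 note: cells fixed about two days after chemical exposure began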
Summary of the method: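 Rat cortical primary cells; compound added 2 h post-plating, 1/10 dilution of working solution. Anti-betaIII-tubulin/AF488 ICC; ArrayScan neurite count vs DMSO.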

[19] = CCTE_Mundy_HCI_Cortical_NOG_NeuriteLength: CCTE's Neurite Outgrowth Assay in rat cortical cells for Neurite Length, Mundy Lab (AID 2284213)
Summary of the method: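 First, rat primary cortical cells were plated and, 2 h later, given test chemical as a 1/10 dilution. Finally, βIII-tubulin immunostaining enabled automated imaging of neurite length.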

[20] = CCTE_Mundy_HCI_Cortical_Synap_Neur_Matur_NeuriteLength: CCTE's Synaptogenesis and Neurite Maturation Assay in rat cortical cells for Neurite Length, Mundy Lab (AID 2284214)
Summary of the method: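 Cultures of rat primary cortical cells received chemical at DIV 7 and were fixed at DIV 12, after glial arrest with AraC at DIV 5. Neurite length was measured by automated imaging of MAP2 immunofluorescence.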

[21] = CCTE_Mundy_HCI_Cortical_Synap_Neur_Matur_NeuriteSpotCountPerNeuron: CCTE's Synaptogenesis and Neurite Maturation Assay in rat cortical cells for Neurite Spot Count per Neuron Count, Mundy Lab (AID 2284215)
Summary of the method: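 Developing rat cortical neurons, with glia suppressed by AraC, are exposed to chemicals from DIV 7 to DIV 12. Automated fluorescence imaging of MAP2-labelled neurites and synaptophysin puncta yields a count per neuron, normalised against DMSO wells.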

[22] = CCTE_Mundy_HCI_Cortical_Synap_Neur_Matur_SynapseCount: CCTE's Synaptogenesis and Neurite Maturation Assay in rat cortical cells for Synapse Count, Mundy Lab (AID 2284218)
Summary of the method: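 Cells were plated, allowed 2 hr to attach, treated with AraC at DIV 5, then exposed to chemicals from DIV 7 until DIV 12. After fixation and MAP2/synaptophysin immunolabelling, synapses per neuron were quantified by automated imaging against DMSO.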

[23] = CCTE_Mundy_HCI_hN2_NOG_NeuriteCount: CCTE's Neurite Outgrowth Assay in human hN2 cells for Neurite Count, Mundy Lab (AID 2284219; active = hit-call score of the fitted dose curve at least 0.9, where 1 is the maximum)
Summary of the method: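 In this morphology assay, hNP1-derived neurons received test chemical 2 h post-plating and were fixed two days later in warm paraformaldehyde/sucrose containing Hoechst 33342. Neurites, labelled by rabbit anti-βIII-tubulin (1:800) and Alexa Fluor-488 (1:500), were counted automatically.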

[24] = CCTE_Mundy_HCI_hN2_NOG_NeuriteLength: CCTE's Neurite Outgrowth Assay in human hN2 cells for Neurite Length, Mundy Lab (AID 2284220; active = hit-call score of the fitted dose curve at least 0.9, where 1 is the maximum)
Summary of the method: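 Plate hNP1-derived neurons, then add chemical 2 h later as a 1/10 dilution. Stain with anti-βIII-tubulin then Alexa Fluor-488 secondary, and image automatically to measure neurite length.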

[25] = CCTE_Mundy_HCI_Cortical_Synap_Neur_Matur_NeuriteCount: CCTE's Synaptogenesis and Neurite Maturation Assay in rat cortical cells for Neurite Count, Mundy Lab (AID 2284222);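 note: exposure from day 7 to day 12 in vitro with readout at day 12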
Summary of the method: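 Primary rat cortical cells were plated, treated with AraC at DIV 5, then exposed to chemicals from DIV 7 through DIV 12. After fixation and immunostaining for MAP2 and synaptophysin, imaging quantified neurites, with DMSO as the negative control.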

[26] = CCTE_Mundy_HCI_Cortical_Synap_Neur_Matur_CellBodySpotCount: CCTE's Synaptogenesis and Neurite Maturation Assay in rat cortical cells for Cell Body Spot Count, Mundy Lab (AID 2284223)
Summary of the method: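 Chemicals were applied to AraC-treated rat primary cortical cells at DIV 7 and measured at DIV 12. Fixed cells were labelled for MAP2, synaptophysin and nuclei, and high-content imaging gave cell body synaptophysin spot counts per neuron relative to DMSO.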

[27] = CCTE_Mundy_HCI_Cortical_NOG_NeuronCount: CCTE's Neurite Outgrowth Assay in rat cortical cells for Neuron Count, Mundy Lab (AID 2284236; active = hit-call score of the fitted dose curve at least 0.9, where 1 is the maximum;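 note: neurons counted by imaging betaIII-tubulin and Hoechst stained cortical cells; cells exposed to compound for about 48 hours before fixation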)
Summary of the method: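 Read-out: neuron number by high-content imaging of betaIII-tubulin (Alexa Fluor-488) and Hoechst-labelled rat primary cortical cells.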

[28] = CCTE_Mundy_HCI_Cortical_NOG_BPCount: CCTE's Neurite Outgrowth Assay in rat cortical cells for Branch Point Count, Mundy Lab (AID 2284237)
Summary of the method: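 Measured 50.33 h after dosing, this morphology endpoint uses rat primary cortical cultures labelled for betaIII-tubulin. Branch points are quantified by high-content imaging, with DMSO as negative control and baseline.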

[29] = CCTE_Mundy_HCI_hNP1_Casp3_7: CCTE's Caspase-Glo 3/7 Assay in human neuroprogenitor cells for Apoptosis, Mundy Lab (AID 2284240)
Summary of the method: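 Apoptosis is scored by activated caspase-3/7 luminescence in WA09-derived neural progenitor cells, measured 26.5 h after chemical dosing. Values represent gain of signal relative to DMSO vehicle.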

[30] = CCTE_Mundy_HCI_hNP1_CellTiter: CCTE's Cell Titer-Glo 2 Assay in human neuroprogenitor cells for Viability, Mundy Lab (AID 2284241; active = hit-call score of the fitted dose curve at least 0.9, where 1 is the maximum)
Summary of the method: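 Human neural progenitor cells (hNP1, WA09-derived) were plated on poly-L-ornithine/laminin and grown 40 to 44 hours at 37 °C, 5% CO2 before chemical addition. Twenty-four hours later, ATP was measured by CellTiter-Glo luminescence; loss of signal versus DMSO indicates reduced viability.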

[31] = Tanguay_ZF_120hpf_MUSC: Oregon State University Tanguay Lab 120 Hour Post-fertilization zebrafish Assay for Muscle Malformation (AID 2284401)
Summary of the method: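 Scored as a binary brightfield endpoint at 120 hpf, fitted versus DMSO. Single dechorionated wild-type (Tropical 5D) zebrafish embryos per well, statically exposed at 28C from 6 hpf onward with final DMSO 0.64%.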

[32] = CCTE_Mundy_HCI_hNP1_Pro_ResponderAvgInten: CCTE's Proliferation Assay in human neuroprogenitor cells, Mundy Lab (AID 2284224; active = hit-call score of the fitted dose curve at least 0.9, where 1 is the maximum)
Summary of the method: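 Proliferation was scored as BrdU labelling intensity in human neural progenitors derived from WA09 embryonic cells, measured 26.25 hours after chemical dosing. Activity was fitted relative to DMSO.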

Measured: outcome

C=CCN1CC[C@]23c4c5ccc(O)c4O[C@H]2C(=O)CC[C@@]3(O)[C@H]1C5
not listed: [31] | [32]
inactive: all other assays above

O=S(=O)(Cl)C(F)(F)C(F)(F)C(F)(F)C(F)(F)C(F)(F)C(F)(F)C(F)(F)C(F)(F)F
inactive: [31]

FC(F)(F)C(F)(F)C(F)(F)C(F)(F)C(F)(F)C(F)(F)C(F)(F)CCI
inactive: [31]

C[C@@]1(CO)[C@H](O)CC[C@@]2(C)[C@H]1CC[C@H]1C[C@@H]3C[C@@]12CC[C@]3(O)CO
inactive: [32]
